Rows were chosen to be rich in hits. Some 1.2% of all compounds tested hit in one or more screens of this group.
TSG101-PTAP inh = blocks PTAP/TSG101 interaction to inhibit HIV-1 budding | Q99816 | Fluorescence polarization, FITC-PTAP peptide / Tsg101 binding | Potency, µM (titrated, usually from 115 µM), for the others: at the highest dose activity change, negative = inhibition, hits mostly inhibitors | 340,000 tested, under 10 active; active means well fitted inhibition curve with a large enough effect in the main read-out, with a control signal flat, not every such curve was filed as active; inconclusive means small, poorly fitted or top-dose-only effect, or effect the other way, or a change in a side signal; inactive means no such curve, though single readings can be large or run the other way; further: potency means the concentration at half of the fitted maximal effect; % of control where 0% means no effect
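Fluorescence polarization binding of Tsg101 binding domain (10 uM final) to FITC-labeled PTAP peptide (50 nM final) in HEPES pH 7.5 buffer with NaCl, Tween 20, EDTA, TCEP. Compounds added before peptide; binding 20 min at RT.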
ASM inhibitor = blocks human secretory acid sphingomyelinase. P17405. actives 0.006% (n = 340,000). placental ASM, HMU-PC fluorogenic substrate, 60 min. AID 504937. Potency, µM (doses to about 57.5 µM), without a hit: at the top dose activity change, negative = inhibition, hits mostly inhibitors; further: potency means the concentration at half of the fitted maximal effect
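Fluorescence read-out (Ex 386 nm, Em 447 nm) after stopping the reaction at pH 10. Enzyme: ASM from human placenta; substrate HMU-PC0, 9 uM final; 60 min, 37 °C. Compound preincubation 10 min, ambient temperature.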
BRCA1 expr act = BRCA1 expression activation. actives 1.1% (n = 380,000). MCF7-BRCA1-FFLuc reporter, luminescence, 48 h; response scale: scaled: vehicle 0%, 10 µM genistein 100%. Potency, µM (series often up to 46.1 µM), inactives show at the top dose activation, hits mostly activators. AID 624202; further: potency means the concentration at half of the fitted maximal effect; nearly all actives have a fitted effect of over 80% in size
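First, MCF7-BRCA1-FFLuc cells (2000/well) attach for 2 h; next, compounds are pin-added and incubated 48 h at 37 °C; finally, luciferase reagent is added and luminescence read after 15 min.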
Anesthetic bind = binds horse apoferritin like a general anesthetic; P02791; AID 485281; apoferritin/1-aminoanthracene competitive binding, fluorescence; actives 0.074% (n = 350,000); Potency, µM (titrated, usually from 77.5 µM), for inactives: top-dose activity change, negative = displacement, hits mostly inhibitors; further: potency means the concentration at half of the fitted maximal effect; on the % scale 0 is the no-effect control and ±100 the full control effect; nearly all actives have a fitted effect of over 20% in size
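Concentration-response curves derived by four-parameter Hill fitting of normalized fluorescence, where compounds displaced 1-AMA from 10 uM horse apoferritin following a brief 10 min room-temperature incubation; propofol titration acted as positive control.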
TSHR antag = human thyrotropin receptor antagonism. AID 504810. actives 0.2% (n = 330,000). activity change, negative = inhibition, % at 11.5 µM. P16473. TSHR-expressing cells, TSH-stimulated cAMP HTRF, 2 h; stronger effect = lower value;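 active means activity change below a set negative limit, meaning inhibition stronger than a set level, cut at about -70% in these data; inconclusive means activity change between two set negative limits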; further: on the % scale 0 is the no-effect control and ±100 the full control effect
Target sequence (P16473 whole entry, looked up): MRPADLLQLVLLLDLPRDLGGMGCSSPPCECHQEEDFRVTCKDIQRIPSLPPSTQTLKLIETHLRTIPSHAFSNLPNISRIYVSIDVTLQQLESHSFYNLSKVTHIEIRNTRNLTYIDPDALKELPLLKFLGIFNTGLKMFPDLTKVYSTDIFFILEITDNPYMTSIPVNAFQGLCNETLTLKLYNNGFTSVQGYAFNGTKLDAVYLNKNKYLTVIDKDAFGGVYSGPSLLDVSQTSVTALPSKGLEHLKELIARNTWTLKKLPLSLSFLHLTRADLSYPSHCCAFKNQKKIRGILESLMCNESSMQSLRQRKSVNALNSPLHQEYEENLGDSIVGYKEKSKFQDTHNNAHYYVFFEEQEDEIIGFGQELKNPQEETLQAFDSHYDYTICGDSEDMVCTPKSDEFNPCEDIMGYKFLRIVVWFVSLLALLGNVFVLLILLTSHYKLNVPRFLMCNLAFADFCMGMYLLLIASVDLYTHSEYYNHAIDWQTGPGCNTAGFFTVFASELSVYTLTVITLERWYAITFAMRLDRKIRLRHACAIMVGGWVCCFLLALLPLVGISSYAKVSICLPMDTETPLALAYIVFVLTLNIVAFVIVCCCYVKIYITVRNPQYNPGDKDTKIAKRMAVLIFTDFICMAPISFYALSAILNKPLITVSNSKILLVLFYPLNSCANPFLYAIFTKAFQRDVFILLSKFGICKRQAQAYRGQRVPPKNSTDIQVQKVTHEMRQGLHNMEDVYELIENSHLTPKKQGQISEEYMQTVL
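TSHR-expressing cells were treated with compounds, then stimulated with TSH at EC80 (4nM final) for 2 hours at 37 deg C. Cellular cAMP was measured by HTRF competition between lysate cAMP and cAMP-d2 for a cryptate-labelled anti-cAMP antibody.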
Active calls of the source: *; [ ] = another dose, or the depositor's remark. Unless noted, the call rests on the fitted dose curve; in most records, active means well fitted curve in the direction sought with a large enough effect; inconclusive means small, poorly fitted or top-dose-only effect, or another doubt; inactive means no such curve, though single readings can be large; an effect the other way counts as inactive or inconclusive.

CCCc1ccc2oc(C(=O)NCCc3cnn(C)c3)c(C)c2c1 was read as ASM inhibitor -5.7%, BRCA1 expr act 8.91µM*, Anesthetic bind -20.2% and TSHR antag 5.9.
For Cc1nc2cc3ccccc3cc2c(=O)[nH]1 the results were TSG101-PTAP inh -5.5%, ASM inhibitor inactive, BRCA1 expr act 11.2µM*, Anesthetic bind 151.1% and TSHR antag -13.3.
N/C(=N\OC(=O)COc1ccc(Cl)cc1)c1cccnc1 was read as TSG101-PTAP inh -0.7%, ASM inhibitor 1.5%, BRCA1 expr act 60.5%, Anesthetic bind -8.1% and TSHR antag 0.1.
Cc1ccc2oc(-c3ccc(NC(=O)COc4ccccc4)cc3O)nc2c1 was read as BRCA1 expr act 58.7%.
COc1ccc(CNC(=S)Nc2cccc(Cl)c2)cc1 was read as TSG101-PTAP inh 0.3%, ASM inhibitor -0.3% and BRCA1 expr act -7.7%.
Screening CNc1ncc(C(=O)c2ccc(-c3ccccc3)cc2)s1 returned TSG101-PTAP inh -4.7%, ASM inhibitor -5.0%, BRCA1 expr act 2.82µM*, Anesthetic bind -6.8% and TSHR antag 3.3.
O=C(N=C1N=C2C=CC=CN2Cc2ccccc21)c1ccc(S(=O)(=O)N2CCOCC2)cc1 was read as TSG101-PTAP inh -5.9%, ASM inhibitor -0.5%, BRCA1 expr act 10µM*, Anesthetic bind -11.6% and TSHR antag 10.3.
Screening Fc1ccccc1-c1ccc(-c2nc3ccc(Cl)cn3c2Nc2ccc(Cl)cc2)o1 returned BRCA1 expr act 13.4%.
Screening CC1CCN(c2ccc(C(=O)NCc3cccs3)cn2)CC1 returned TSG101-PTAP inh -11.0%, ASM inhibitor -1.0%, BRCA1 expr act 14.1µM*, Anesthetic bind inconclusive and TSHR antag -11.9.
For O=C(NCC1CC1)Nc1ccc(Cl)cc1 the results were TSG101-PTAP inh 1.7%, ASM inhibitor 5.2%, BRCA1 expr act 10µM*, Anesthetic bind -4.3% and TSHR antag -12.1.
For Cc1ccc2cccc(NC(=O)C(C)Oc3ccc(Cl)cc3Cl)c2n1 (stereo not given) the results were Anesthetic bind 40.8%.
Cc1ccc(C(=O)c2cc3ccccc3o2)cc1C was read as TSG101-PTAP inh -5.3%, ASM inhibitor -5.1%, BRCA1 expr act 11.2µM*, Anesthetic bind inconclusive and TSHR antag -6.8.
Screening O=C(N/N=C/c1ccccc1Cl)c1ccc(F)cc1 returned TSG101-PTAP inh -5.3%, ASM inhibitor 0.6%, BRCA1 expr act inconclusive, Anesthetic bind -17.1% and TSHR antag -6.5.
Screening Cc1cc(C(=O)N/N=C/c2cccc([N+](=O)[O-])c2)c(C)n1-c1ccccc1 returned TSG101-PTAP inh -0.1%, ASM inhibitor -3.1%, BRCA1 expr act 44.9%, Anesthetic bind -12.1% and TSHR antag -15.1.
`c1ccc2c(c1)NC1(CCCCC1)n1c-2nc2ccccc21` gave TSG101-PTAP inh -8.1%, ASM inhibitor 391.3%, BRCA1 expr act inconclusive, Anesthetic bind 61.7% and TSHR antag 0.4.
Cc1ccc(NC(=O)c2ccc3c(c2)nnn3C)cc1 was read as TSG101-PTAP inh 0.4%, ASM inhibitor 0.3%, BRCA1 expr act 7.08µM*, Anesthetic bind -2.5% and TSHR antag -3.6.
C=C1C=C(C(F)F)n2ncc(C(=O)N3CCCCC3)c2N1 was read as BRCA1 expr act 17.9%.
`COc1ccc(-c2coc3cc(OC)ccc3c2=O)cc1` gave TSG101-PTAP inh 1.5%, ASM inhibitor 0.7% and BRCA1 expr act 2.82µM*.
CCCCNc1c(-c2cccc(-c3ccc(OC)cc3)c2)nc2ccc(C)cn12 was read as TSG101-PTAP inh -3.3%, ASM inhibitor 411.9%, BRCA1 expr act -81.3% and TSHR antag -83.5*.
Screening CC(O)CCCCCCC/C=C/C=C/C(N)=O (stereo not given) returned Anesthetic bind -21.1%[15.3 µM].
Cc1ccc2cc3cc(C(=O)N4CC(C)CC(C)C4)oc3nc2c1 (stereo not given) was read as TSG101-PTAP inh 0.5%, ASM inhibitor -3.4%, BRCA1 expr act 81.9%, Anesthetic bind -5.6% and TSHR antag -8.9.
`O=C(O)c1c2c(nc3ccccc13)CCCC2` gave BRCA1 expr act 17.0%.

Assay outcomes deposited in PubChem BioAssay by National Center for Advancing Translational Sciences (NCATS).
